Sampled rows, rich in hits. Any-hit rate of the full collection: about 17%.
HT1080 IDH1KD tx – qHTS for induction of synthetic lethality in tumor cells producing 2HG: qHTS for the HT-1080-IDH1KD cell line | HT-1080 IDH1 knockdown viability, ATP luminescence, 48 h | Potency, µM (highest dose often 46.1 µM), for the others: at the top dose activity, negative = toxicity, hits mostly cytotoxic | 360,000 compounds, 2% hits;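 also: 0% = DMSO wells and -100% = cell-free medium wells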
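HT-1080-IDH1KD cells (IDH1 knocked down), 750/well in RPMI with 5% FBS, treated with compound 48 h at 37 degrees C. Viability by CellTiter-Glo luminescence, normalised to DMSO and no-cell wells; concentration-response curves classed.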
HT1080-NT tox – qHTS for induction of synthetic lethality in tumor cells producing 2HG: qHTS for the HT-1080-NT fibrosarcoma cell line. Potency, µM (titrated, usually from 46.1 µM), without a hit: at the highest dose activity, negative = less viability, usual class: cytotoxic. HT-1080-NT fibrosarcoma viability, CellTiter-Glo ATP luminescence, 48 h. AID 686970, 2013. 360,000 compounds, 1.6% hits;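 also: NT is the 2HG producing partner of a matched IDH1 knockdown line; 0% = DMSO-treated cells and -100% = media-only wells without cells; nearly all actives have a fitted effect of over 55% in size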
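HT-1080-NT fibrosarcoma cells (2HG-overproducing), 750 cells/well in RPMI with 5% FBS, dosed after 2 h and incubated 48 h at 37C. CellTiter-Glo luminescence normalized to DMSO and no-cell wells; concentration-response curves fitted and classed.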
TDP1 cell noCPT – qHTS for Inhibitors of human tyrosyl-DNA phosphodiesterase 1 (TDP1): qHTS in cells in absence of CPT; DT40 Tdp1-/- hTDP1 cells, no CPT, ATP luminescence, 48 h; Potency, µM (doses to about 46.2 µM), for inactives: top-dose activity change, negative = growth inhibition, usual class: inhibitors; 420,000 compounds, 15% hits; also: % is scaled to controls: 0 for no effect and ±100 for the full control effect; nearly all actives have a fitted effect of over 55% in size
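Seeded 400 DT40-hTDP1 cells/well (vehicle DMSO, no 20 nM CPT); pinned compounds; ≥48 hr at 37 °C; CellTiter-Glo luminescence as viability measure.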
DT40 TDP1 CPT – qHTS for Inhibitors of human tyrosyl-DNA phosphodiesterase 1 (TDP1): qHTS in cells in presence of CPT; Potency, µM (top dose mostly 46.2 µM), inactives show at the highest dose activity change, negative = growth inhibition, most hits filed as inhibitors; AID 686979, 2013; 420,000 compounds, 12% hits; chicken DT40 Tdp1-/-;hTDP1 cells + 20 nM CPT, ATP luminescence, 48 h; also: % is scaled to controls: 0 for no effect and ±100 for the full control effect; nearly all actives have a fitted effect of over 55% in size
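Cell growth measured by CellTiter-Glo luminescence after a minimum 48 h, 37 C compound exposure with 20 nM CPT in Tdp1-knockout DT40 cells stably expressing hTDP1, seeded 400/well; qHTS titration format.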
HepG2 tox – qHTS for Inhibitors of TGF-b: Cytotox Counterscreen | HepG2 CAGA-GFP viability, ATP luminescence, 18 h | Potency, µM (titrated, usually from 46.1 µM), inactives show at the top dose activity change, negative = cytotoxicity, most hits filed as cytotoxic | 410,000 compounds, 0.76% hits | AID 588856, 2011
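CellTiter-Glo luminescence gave cytotoxicity after 18 hours at 37 degrees C. The cells were HepG2 CAGA-GFP in 1% FBS DMEM, stimulated with 500 pg/mL TGF-beta after compound addition. %Activity was normalised to no-cell wells (complete cell-killing) and DMSO (no toxicity), and curves were fitted and classified.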
TGFb inhibitor – qHTS for Inhibitors of TGF-b. AID 588855, 2011. Potency, µM (doses to about 46.1 µM), without a hit: at the highest dose activity, negative = inhibition, hits mostly inhibitors. 410,000 compounds, 1.2% hits. HepG2 CAGA-GFP TGF-b/SMAD3 reporter, GFP fluorescence, 18 h; TGF-beta stimulated, 500 pg/mL final; also: % is scaled to controls: 0 for no effect and ±100 for the full control effect; nearly all actives have a fitted effect of over 65% in size
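HEPG2 CAGA-GFP cells (1000/well, DMEM with 1% FBS) were pre-incubated 2 h at 37 degrees C, given compound by pin tool, then stimulated with TGF-beta at 500 pg/mL final for 18 h before per-cell GFP fluorescence imaging.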
Active calls of the source: *; ? = inconclusive; nt = no result shown. Calls follow the shape of the dose curve; as a rule, active = well fitted curve in the direction sought with a large enough effect; inconclusive = small, poorly fitted or top-dose-only effect, or another doubt; inactive = no such curve, though single readings can be large; an effect the other way counts as inactive or inconclusive. Potency is read from the fitted curve at half-maximal effect.

SMILES	HT1080 IDH1KD tx	HT1080-NT tox	TDP1 cell noCPT	DT40 TDP1 CPT	HepG2 tox	TGFb inhibitor
COc1ccc(NC(=O)CSc2nc(-c3cccc(C)c3)[nH]c2-c2ccccc2)cc1OC	nt	nt	6.51µM*	9.2µM*	-19.3%	11.2µM*
CCOc1cc(/C=N/NC(=O)COc2ccc(Cl)cc2)ccc1OS(=O)(=O)c1ccccc1	?	-23.3%	23.1µM*	?	-1.7%	-12.7%
Cc1ccccc1CC(=O)Nc1ccc(S(=O)(=O)N2CCOCC2)cc1	3.0%	0.7%	10.5%	0.3%	14.7%	17.5%
Cc1cc(C(F)(F)F)nc2c(Cl)c(C(C)(C)C)nn12	6.2%	?	3.6%	19.8%	2.3%	-7.8%
Cc1nc(-c2ccc(C(=O)Nc3ccc(F)cc3)cc2)cs1	-2.7%	-22.3%	4.8%	13.7%	-26.6%	0.6%
CCCOc1ccccc1NC(=O)c1c(-c2ccccc2)noc1C	-10.6%	0.0%	8.2µM*	?	-10.3%	?
CC(C)c1ccc(NC(=O)Nc2cnccn2)cc1	14.6µM*	?	7.31µM*	11.6µM*	10.4%	0.0%
Cc1ccc(-c2csc(=Nc3cccnc3)n2CCCN2CCCC2=O)cc1C	-11.9%	-22.6%	18.4µM*	?	-53.5%	-8.9%
COc1cc(OC)cc(C(=O)NCC(=O)OCC(=O)NC2CCCc3ccccc32)c1 (centres undefined)	6.4%	7.2%	-18.2%	-14.4%	2.5%	-2.1%
CCc1cccc(CC)c1NC(=O)COC(=O)CC1c2ccccc2CCN1S(=O)(=O)c1ccc(F)cc1 (centres undefined)	7.8%	0.3%	23.1µM*	?	-12.2%	8.4%
Cc1cn(CC(=O)NCc2nc3ccccc3[nH]2)c(=O)[nH]c1=O	1.7%	13.0%	1.0%	-8.8%	nt	nt
COCCn1c(=O)cnc2cnc(OC)nc21	nt	nt	-0.1%	-10.2%	nt	nt
O=C(Nc1ccc(-c2ccc(N3CCCCC3)nn2)cc1)c1ccco1	-18.4%	-5.5%	25.9µM*	?	-12.5%	-0.5%
O=c1cnc2cnc(N3CCNCC3)nc2n1Cc1cccs1	nt	nt	-19.3%	-4.3%	nt	nt
CCOC(=O)N1CCN(C(=O)CSc2cc(C)nc3c(-c4ccccc4OC)c(C)nn23)CC1	11.2µM*	10µM*	16.4µM*	23.1µM*	-77.4%	?
Cc1ccc2c(CC(=O)Nc3c(C(=O)c4ccc(C)c(F)c4)oc4ccccc34)coc2c1	nt	nt	?	-9.5%	-15.7%	3.0%
O=C(c1ccc(COc2c(F)c(F)c(F)c(F)c2F)o1)N1CCOCC1	-3.3%	-4.8%	?	-18.2%	-0.5%	6.6%
Cc1nc(SCC(=O)NCCc2ccc(Cl)cc2)nc(C)c1C	0.2%	2.0%	-0.5%	-0.2%	3.7%	-8.3%
Nc1c(-c2nc(-c3ccccc3)no2)nnn1CC(=O)Nc1ccccc1	nt	nt	-25.9%	-36.0%	-3.0%	nt
COCCCNc1nc2c(c(=O)n(Cc3ccccc3)c(=O)n2C)n1C	nt	nt	-20.8%	6.6%	-7.1%	-16.7%
COC(=O)C[C@H]1C=C[C@H](NC(=O)c2ccccn2)[C@@H](CO)O1	18.7%	4.0%	-1.4%	-8.2%	nt	nt
O=C(Nc1ccc(S(=O)(=O)N2CCCCC2)cc1)c1ccccc1Cl	-10.3%	-27.1%	25.9µM*	?	-34.8%	-5.1%

Assay outcomes deposited in PubChem BioAssay by National Center for Advancing Translational Sciences (NCATS).
